Sm TGR inh = blocks Schistosoma mansoni thioredoxin glutathione reductase; Q962Y6; purified TGR, DTNB reduction, TNB absorbance 405 nm; Potency, µM (top dose mostly 114 µM), for inactives: at the top dose activity change, negative = inhibition, hits mostly inhibitors; 360,000 compounds, 3% hits; active means well fitted inhibition curve with a large enough effect; inconclusive means small, poorly fitted or top-dose-only effect; inactive means no such curve, though single readings can be large or run the other way; further: potency means the concentration at half of the fitted maximal effect; on the % scale 0 is the no-effect control and ±100 the full control effect; nearly all actives have a fitted effect of over 60% in size
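Kinetic colorimetric format: TGR-catalysed, NADPH-driven DTNB reduction monitored via TNB absorbance. Enzyme dispensed at 20 nM; compound exposure 15 min at room temperature before reaction start.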
Cycloheximide cs = counter-screen hit for Shiga toxin inhibitors, cycloheximide; max response, %; AID 2314; 300,000 compounds, 12% hits; cell reporter, cycloheximide protein synthesis inhibition counterscreen; in the data active means max response mostly above about 13%, no sharp cut-off; inactive means mostly below about 14%; further: read at 38.3 µM for the half of the compounds with a filed dose; 0% is about no effect
Shiga inhibitor = blocks Shiga toxin action in Vero cells; inhibition, % at 38.7 µM; Vero cells, Shiga toxin protein synthesis inhibition reporter; AID 2315; 290,000 compounds, 9.2% hits; in the data active means inhibition mostly above about 28%, no sharp cut-off; inactive means mostly below about 43%; further: 0% is about no effect
FMDV antiviral = blocks foot and mouth disease virus; Potency, µM (doses to about 57.9 µM), for the others: at the highest dose activity change, negative = inhibition, most hits filed as inhibitors; FMDV antiviral cell-based qHTS; 410,000 compounds, 1.2% hits; calls by dose curve; tested in HEK293T cells; further: read-out not given here; potency means the concentration at half of the fitted maximal effect; on the % scale 0 is the no-effect control and ±100 the full control effect; nearly all actives have a fitted effect of over 45% in size
Starred values were filed as active, the others as inactive; i = inactive; u = inconclusive; x = no result given; + = active, no number; [ ] = another dose, or the depositor's remark. An excerpt weighted towards active compounds, which were near 12% of everything screened.

SMILES | Sm TGR inh | Cycloheximide cs | Shiga inhibitor | FMDV antiviral
Cc1cccc(-c2cc3nc(C)cc(N4CC(C)CC(C)C4)n3n2)c1 (stereo not drawn) | -20% | 6 | 6 | u
CCCCOc1cccc(C(=O)N(Cc2cccs2)c2ccc(OC)cc2)c1 | 0% | x | x | -23%
O=C(NCCc1ccccc1)C(c1cccs1)N(C(=O)CCl)c1ccc(Cl)cc1 (stereo not drawn) | 1.1µM* | -4 | -19 | 35µM*
NC(=O)c1ccsc1NC(=O)COC(=O)Cc1c[nH]c2ccccc12 | 7% | x | x | 20µM*
CCS(=O)(=O)c1nc(S(=O)(=O)c2ccc(C)cc2)c(NCC(C)C)s1 | -11% | -5 | 8 | 47%
CN1N=C2c3ccccc3CCCC2C1c1ccc(F)cc1 (stereo not drawn) | 6% | 39* | 76* | -11%
Cc1csc(NC(=O)c2ccccc2[N+](=O)[O-])n1 | -27% | -5 | -18 | -2%
Cc1nc2c(C(=O)N3CCN(C)CC3)cnn2c(C)c1Cc1ccc(Cl)cc1 | 1% | 1 | -15 | 7%
COc1ccc(NC(=O)CSc2nc(-c3ccccc3)cc(-c3cc(OC)c(OC)c(OC)c3)c2C#N)c(OC)c1 | -1% | x | x | -7%
Cc1cccc(-c2cc3nc(C)cc(C)n3n2)c1 | 9% | 49* | 75* | 50%
CC1(C)CC(=O)c2c(Cc3ccccc3)noc2C1 | 21% | 13 | 32 | -3%
COc1ccc(C(=O)N/N=C/c2ccc(OC)c(COc3ccccc3)c2)cc1 | -1% | 11 | 10 | 4%
CC(C)(C)OC(=O)N/N=C\c1ccc([N+](=O)[O-])s1 | u | 58* | 81* | 1%
COc1ccc(C(=O)Nc2ccc3nc(N4CCOCC4)sc3c2)cc1OC | 9% | x | x | -9%
Cc1nc2oc3ccc(F)cc3c(=O)c2cc1C(=O)O | 13% | 27* | 30 | 14%
Cc1cc(=S)cc(C)n1CCCn1ccnc1 | 11µM* | -4 | -9 | -19%
CC(C)(C)c1ccc(C(=O)NNC(=O)CCC(=O)Nc2ccccc2)cc1 | -22% | 19* | 41 | 18%
O=C(c1ccco1)N1CCN(C(c2ccccc2Cl)c2nnnn2Cc2ccco2)CC1 (stereo not drawn) | u | 1 | 39 | -14%
Cc1ccncc1C(=O)O | x | -2 | -6 | x
CC(=O)NCCC(=O)N1CCc2c([nH]c3ccccc23)C1c1cccc(Cl)c1 (stereo not drawn) | -17% | -2 | 37 | -9%
CSc1ccccc1OCc1cc(C(=O)N2CCCC2c2nonc2C)no1 (stereo not drawn) | -9% | 48* | 91* | 17%
O=C(Nc1ccc(Cl)cc1F)c1cccc2ccccc12 | 4% | 27* | 34* | 23%
Cc1cc(Cl)cc(Cl)c1OCC(=O)NCc1ccco1 | 40µM* | 0 | -1 | -15%
O=C(Nc1ccccc1)Nc1cccc2nsnc12 | 5%[57.1 µM] | 34* | 86 | 29%
CCOC(=O)c1nc(N/N=C/c2ccccc2)sc1Br | -24% | 13* | 21 | 2%
SMILES | Sm TGR inh | Cycloheximide cs | Shiga inhibitor | FMDV antiviral
Cc1ccc(-c2cc(C(=O)NCCc3ccc(S(N)(=O)=O)cc3)c3ccccc3n2)cc1 | x | 17* | 41 | 0%
O=C(Nc1ccc(F)c(Cl)c1)c1cc(-c2ccco2)on1 | -15% | 16 | 62* | 92%
CC(C)(C)c1csc(NC(=O)c2ccc(Br)o2)n1 | 3% | 47* | 99* | 2%
O=C1CCCc2nc3c(cc21)C(O)Oc1c-3ccc2ccccc12 (stereo not drawn) | 1% | 49* | 65* | 37%
Fc1ccc(CSc2ccc(-c3ccc4c(c3)OCO4)nn2)cc1 | 0% | 11* | 6 | 14%
COc1c(Cl)ccc(Cl)c1C(=O)O | x | x | x | 7%
COc1ccc(-c2cc3nc(-c4ccc(C)cc4)cc(C(F)(F)F)n3n2)cc1 | -23% | x | x | -3%
Cc1ccc(C)c(N(C)C(=O)CCS(=O)(=O)c2cccc3nonc23)c1 | 20µM* | -5 | -10 | 29%
CC(C)Cc1nnc(NC(=O)C23CC4CC(CC(C4)C2)C3)s1 | -9% | 5 | 26 | 17%
Cc1c(-c2ccccn2)c(=O)[nH]n1-c1ccc(F)cc1 | 5% | 28* | 58 | -34%
CC(C)=C1SC(N2CCN(c3cccc(Cl)c3)CC2)=NC1=O | -11% | 0 | 2 | -16%
CC(=O)c1cccc(NC(=O)c2ccc3nc(C(C)C)oc3c2)c1 | -5% | x | x | -11%
CCCOc1ccc(-c2nc3ccc(Br)cc3c(=O)o2)cc1 | 7% | x | x | -8%
CCOc1nc(-c2ccc(C)cc2)ccc1-c1noc(-c2ccccc2F)n1 | 2% | x | x | -1%
CNC[C@H](CC1CCCCC1)NC[C@H](Cc1ccccc1)NCCC12CC3CC(CC(C3)C1)C2 | 8% | -8 | -18 | 32µM*
COc1cccc(CN2CC(C(=O)N(C)Cc3ccc(C)cc3)CCC2=O)c1 (stereo not drawn) | -13% | 43* | 29 | 24%
Cc1c(C(=O)N2CCC(C)CC2)c(S(=O)(=O)Nc2cccc(C(F)(F)F)c2)c(C)n1C | 6% | x | x | 60%
COc1ccc([C@]23Cc4cc(C#N)ccc4C(O2)c2c(cc(C)n(-c4ccccc4)c2=O)O3)cc1 | u | -3 | i | x
O=C(N/N=C\c1ccc(-c2ccccc2[N+](=O)[O-])o1)C1COc2ccccc2O1 (stereo not drawn) | -5% | -7 | -14 | -14%
C/C(=N\OC(=O)NC1CCCCC1)c1sc(-c2ccccc2)nc1C | -27% | 25 | 90 | u
Cc1cc(C(=O)COC(=O)c2ccc([N+](=O)[O-])o2)c(C)n1CC1CCCO1 (stereo not drawn) | 35µM* | 49* | 123* | 8%
Cc1ccc(-n2c3nc(=O)n(C)c(=O)c-3cc3c(Cl)cccc32)c(C)c1 | -15% | x | x | -12%
CN(c1ccccc1)S(=O)(=O)c1cccc(C(=O)Nc2cccc(C(=O)NC3CC3)c2)c1 | -3% | x | x | u
CN=c1c([N+](=O)[O-])nn(-c2ccc3c(c2)OCCO3)n1O | -11% | 32* | 61* | 6%
CCOc1ccc(N(Cc2cc3cc(C)ccc3[nH]c2=O)C(=O)c2cccc(Cl)c2)cc1 | 10% | x | x | u
SMILES | Sm TGR inh | Cycloheximide cs | Shiga inhibitor | FMDV antiviral
CCN(CC)CCN1C(=O)C(=O)/C(=C(/O)c2ccc(OCC(C)C)cc2)C1c1ccncc1 (stereo not drawn) | -6% | 7 | 18 | x
CCCCSc1nc(-c2ccc(OC)cc2)ccc1C#N | 3% | x | x | -4%
CC(=O)Nc1ccc(NC(=O)c2ccc(COc3ccc(C)cc3)o2)cc1 | -8% | 19* | 111* | -1%
CCOC(=O)Cc1csc(NC(=O)c2cc(C)cc(C)c2)n1 | x | -2 | 19 | 0%
Cc1cccc(NC(=O)CCCc2ccccc2)c1C | 3% | 23* | 32* | 23%
COCCN=c1scc(-c2ccc3c(c2)NC(=O)CO3)n1/N=C(\C)c1ccc(O)cc1 | 0% | -1 | -3 | 0%
COc1ccc(CC(=O)Nc2ccc(-c3nc4ccccc4s3)cc2Cl)cc1 | 4% | x | x | -15%
COc1ccc(-c2cc(C(=O)N/N=C/c3ccc4c(c3)OCO4)c3ccccc3n2)c(OC)c1 | 13% | 1 | -11 | -6%
CC(Sc1nc2ccc(C(=O)c3ccccc3)cc2[nH]1)C(=O)O (stereo not drawn) | -10% | -1 | 11 | -16%
C/C=C/c1ccc(OCCCCOc2ccccc2F)c(OC)c1 | 1% | 4 | 6 | 1%
C/C(=N\NC(=O)c1cccc([N+](=O)[O-])c1)c1ccco1 | 14% | 15* | 50* | 31%
CC(C)(C)c1ccc(C(=O)NC(=S)NNC(=O)c2cccs2)cc1 | -33% | 14 | 23 | -9%
CCOc1ccccc1CN1CCN(Cc2cccc3nonc23)CC1CCO (stereo not drawn) | -10% | -1 | 26 | 4%
CCOc1cccc(CNc2ccc(O)cc2)c1OCc1ccc(Cl)cc1 | 32µM* | -1 | 6 | u
Cc1ccc(NC(=S)NC(=O)Cc2ccccc2)c(O)c1 | 10% | 32* | 29 | 76%
O=C(N/N=C/C(Br)=C\c1ccccc1)c1cccs1 | -18% | 74* | 79* | 36%

Bioassay records as filed in PubChem BioAssay.
